# Sampled rows, rich in hits. Any-hit rate of the full collection: about 12%.
# JMJD2A Tudor inh: JMJD2A Tudor domain (human) inhibition; AlphaScreen JMJD2A-Tudor / H3K4me3 peptide binding; Potency, µM (top dose mostly 114 µM), for the others: at the highest dose activity change, negative = inhibition, usual class: inhibitors; 390,000 tested, 4.4% active; AID 504339; note: % is set by controls: 0 for no effect and ±100 for the full control effect; nearly all actives have a fitted effect of over 50% in size
# HP1b chromo inh: blocks HP1-beta chromodomain binding to methylated histone tails. AlphaScreen HP1-beta / biotin-H3K9me3 peptide binding. 390,000 tested, 0.56% active. AID 540317. P83916. Potency, µM (titrated, usually from 114 µM), for inactives: at the top dose activity change, negative = inhibition, actives largely listed as inhibitors; note: nearly all actives have a fitted effect of over 70% in size
# Target sequence (P83916 whole entry, looked up): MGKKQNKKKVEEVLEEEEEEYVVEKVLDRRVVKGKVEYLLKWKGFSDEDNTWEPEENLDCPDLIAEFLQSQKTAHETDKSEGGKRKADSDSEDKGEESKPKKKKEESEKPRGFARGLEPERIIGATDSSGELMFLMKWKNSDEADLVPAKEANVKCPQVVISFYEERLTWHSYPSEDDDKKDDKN
#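 HP1-beta protein (50 nM final) preincubated 30 min at room temperature with biotinylated H3(1-18)K9me3 peptide (50 nM) in PBS pH 7.4, 0.01% Tween-20, then compound added for 30 min. AlphaScreen streptavidin donor/nickel chelate acceptor beads (10 ug/mL final), 30 min dark, luminescence read.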
# L3MBTL1 block: inhibitors of human L3MBTL1; AlphaScreen L3MBTL1–H3K9me1 peptide binding; Potency, µM (series often up to 57.1 µM), without a hit: top-dose activity, negative = inhibition, hits mostly inhibitors; 230,000 tested, 0.66% active; AID 485360; note: % is set by controls: 0 for no effect and ±100 for the full control effect; nearly all actives have a fitted effect of over 60% in size
#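 Read-out is AlphaScreen signal from streptavidin donor and nickel chelate acceptor beads (10 ug/mL final each) bridging L3MBTL1 (50 nM) and biotinylated K9-monomethylated H3(1-15) peptide (75 nM), after 30 min compound exposure at room temperature.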
# Sfp inh: blocks B. subtilis Sfp PPTase activity. Q9F4F7. Biochemical Sfp PPTase activity, qHTS. Potency, µM, inactives show largest response in the series, negative = inhibition, actives largely listed as inhibitors. 310,000 tested, 3.5% active;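 note: the enzyme is Sfp with the accession as filed and its product quenches rhodamine fluorescence; 0% = enzyme reaction without inhibitor and -100% = no enzyme wells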
#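 Step 1, compound plus 15 nM Sfp-PPTase, 15 min, room temperature. Step 2, add rhodamine-CoA (5 uM) and BHQ-2-YbbR (12.5 uM). Step 3, read 525/598 nm fluorescence at 0 and 30 min.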
# BAZ2B inh: BAZ2B (human) inhibition. Potency, µM (top dose mostly 114 µM), for the others: top-dose activity change, negative = inhibition, most hits filed as inhibitors. 360,000 tested, 4.4% active. Q9UIF8. AlphaScreen BAZ2B-H3K14Ac peptide displacement; note: % is set by controls: 0 for no effect and ±100 for the full control effect; nearly all actives have a fitted effect of over 60% in size
#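 AlphaScreen luminescence quantifies BAZ2B engagement of H3K14Ac peptide; the protein and biotinylated peptide are both at 50 nM final, buffer PBS pH 7.4 with 0.01% Tween-20, all steps at room temperature.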
# G9a block: G9a (human) methyltransferase inhibition; 350,000 tested, 8.8% active; G9a H3K9 monomethylation, AlphaScreen, 2 h; Potency, µM (titrated, usually from 102 µM), without a hit: at the top dose activity, negative = inhibition, usual class: inhibitors; AID 504332; note: % is set by controls: 0 for no effect and ±100 for the full control effect; nearly all actives have a fitted effect of over 75% in size
# Target sequence (Q96KQ7 913-1193 limits assumed): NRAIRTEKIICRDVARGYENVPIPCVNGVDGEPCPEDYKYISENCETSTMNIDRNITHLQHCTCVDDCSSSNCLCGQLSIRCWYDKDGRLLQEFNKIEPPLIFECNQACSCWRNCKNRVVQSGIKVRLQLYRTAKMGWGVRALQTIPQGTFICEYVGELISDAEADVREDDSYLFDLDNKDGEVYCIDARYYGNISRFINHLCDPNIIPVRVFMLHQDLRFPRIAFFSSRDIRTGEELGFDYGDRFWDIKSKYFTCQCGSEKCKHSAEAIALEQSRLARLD
#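 AlphaScreen read-out: biotin-H3K9 peptide (500 nM) methylation by 20 nM enzyme with 20 uM SAM, 2 h at room temperature after 15 min compound preincubation; anti-monomethyl H3K9 antibody plus donor/acceptor beads, 10 min dark.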
# * = called active by the depositor; u = inconclusive; x = no result given; [ ] = remark or other dose. Calls come from the whole dose curve; as a rule, active = well fitted curve in the direction sought with a large enough effect; inconclusive = small, poorly fitted or top-dose-only effect, or another doubt; inactive = no such curve, though single readings can be large; an effect the other way counts as inactive or inconclusive. Potency is the fitted concentration of half-maximal effect.
SMILES,JMJD2A Tudor inh,HP1b chromo inh,L3MBTL1 block,Sfp inh,BAZ2B inh,G9a block
Cc1cccc(NC(=O)c2ccc(N3CCCCC3)c([N+](=O)[O-])c2)n1,u,u,u,-6.0%,11.2µM*,u
CCc1ccc(CNc2ccc3c(c2)ncn3CC)cc1,44.7µM*,u,x,-1.7%,u,11.2µM*
COc1cccc(OCCCCn2c(-c3ccc(Cl)cc3)nc3ccccc3c2=O)c1,36.3%,100.2%,x,x,84.1%,18.8%[59 µM]
C=CC(C)=C[C@@]1(C)SC(=O)C(C)=C1O,x,x,x,x,x,34.3%[59 µM]
CCC(=O)N1CCc2cc(S(=O)(=O)NC(C(=O)NCCc3ccccc3)C(C)C)ccc21 (stereo not drawn),-13.3%,7.8%,x,x,x,-3.2%[59 µM]
COc1ccc2c(c1)nc(SCC(C)O)n2C (stereo not drawn),-14.2%[57.1 µM],54.9%,10.2%,3.5%,-6.8%,-4.1%[59 µM]
Cc1cn(C)c(CC(=O)N2CCN(c3cccc(C(F)(F)F)c3)CC2)c1C(=O)O,-18.0%,17.8%,x,x,-2.1%,-24.4%[59 µM]
Cc1ccc(OCC(=O)NCc2ccco2)cc1C,-21.9%,3.2%,1.2%[11.4 µM],u,-34.6%,-40.2%[59 µM]
CCOC(=O)c1c(C)[nH]c(CCC(=O)NCc2cccc(C)c2)c1C,-10.1%,25.7%[57 µM],x,x,-13.6%,-0.1%[59 µM]
CCn1c(N2CCN(CC(=O)c3c[nH]c4ccccc34)CC2)nc2c1c(=O)[nH]c(=O)n2C,-8.9%,37.9%,30.8%,-9.8%,17.5%,39.8µM*
S=c1[nH]nc(-c2ccc(Br)cc2)n1-c1ccc2c(c1)OCCO2,70.8µM*,8.5%,-8.3%,39.8µM*,u,1.58µM*
CCOc1cccc(C2C=C(c3ccc4c(c3)OCO4)NC(c3ccccc3Cl)N2)c1O (stereo not drawn),3.8%[57.1 µM],6.1%[57 µM],x,x,x,x
Cc1ccc(-n2c(=O)c3sc4ccccc4c3n(C)c2=O)cc1F,-13.9%,7.4%,x,x,-3.4%,-19.5%[59 µM]
COc1ccc(N2CCN(C(=O)c3nc(-c4ccc(Cl)cc4)n4c3CCCCC4)CC2)cc1,35.5µM*,u,x,x,44.7µM*,11.2µM*
COc1ccc(CCNC(=O)CCc2cc(OC)c(OC)c(OC)c2)cc1,7.0%,59.4%,x,1.9%,-1.7%,3.2%
COCCn1c(SCc2ccc(Cl)cc2)nc2c1c(=O)[nH]c(=O)n2C,-4.0%,2.1%,x,x,x,x
CCOc1ccc(OCC)c(NS(=O)(=O)c2c(C(=O)N3CCC(C)CC3)c(C)n(C)c2C)c1,-12.6%,23.7%,x,x,-31.2%,17.4%[59 µM]
Cc1ccc(OC(C)C(=O)Nc2ccccc2C(=O)N2CCN(C)CC2)cc1 (stereo not drawn),-4.4%,1.6%,x,12.3%,-22.5%,39.8µM*
O=C(Cc1cccs1)N/N=C/C=C\c1ccco1,-25.3%,-8.5%,-20.7%,7.94µM*,-3.1%,u
Cc1ccc(NC(=O)Cn2nnc(C(=O)NCCc3ccccc3)c2N)c(C)c1,11.2µM*,13.3%,x,-5.7%,u,-12.5%[59 µM]
O=c1c2ccccc2nnn1CSc1nc2ccccc2c(=O)n1CCCO,-15.5%,41.1%,x,1.5%,-13.6%,-31.0%
CCOC(=O)c1c(N2C(=O)C=CC2=O)sc(C)c1C,20µM*,u,-7.8%,2.51µM*,u,u
CCc1ccc2nc(N(CCCN(C)C)C(=O)c3ccc(S(=O)(=O)N4CCCC4)cc3)sc2c1,-35.3%,18.5%,x,0.9%,-30.3%,50.1µM*
CC(=O)c1cccc(Nc2nc(=O)c3cccnc3s2)c1,-9.0%,26.2%,x,19.0%,-5.2%,50.1µM*
CSc1ccccc1C(=O)NC1CCCN(Cc2ccccc2F)C1 (stereo not drawn),-11.0%,51.4%,3.2%,0.9%,-4.2%,10µM*
SMILES,JMJD2A Tudor inh,HP1b chromo inh,L3MBTL1 block,Sfp inh,BAZ2B inh,G9a block
Cc1ccccc1OCc1ccc(-c2nc(C#N)c(NCc3cccnc3)o2)o1,15.8µM*,-11.7%,x,x,31.6µM*,11.2µM*
CCOC(=O)C1CCC(CN(Cc2c(Cl)cccc2Cl)S(=O)(=O)c2ccc(F)c(C)c2)CC1 (stereo not drawn),6.1%,35.0%,x,x,8.0%,5.8%[59 µM]
COc1ccc(N2C(=O)[C@@H]3[C@H](C2=O)[C@H]2c4ccccc4C=CN2[C@@H]3C(=O)Nc2ccccc2)cc1,u,4.9%,x,-5.2%,-31.2%,8.91µM*
CN(C)S(=O)(=O)c1ccc(N2CCCC2)c(C(=O)Nc2ccccc2Br)c1,-17.4%,27.7%,-5.0%,x,6.4%,44.7µM*
COc1ccc(NC(=O)c2nc(-c3ccc(C)cc3)n3c2CCCCC3)c(OC)c1,-10.5%,23.8%,x,x,0.2%,4.7%[59 µM]
Cc1ccc(C(=O)Oc2oc(-c3ccco3)nc2C=Nc2ccccc2)cc1,x,x,0.4%,44.7µM*,-5.2%[57.1 µM],28.2µM*
Cc1ccc(-c2cc(-c3ccc4c(c3)NC(=O)CO4)nc3c2COc2ccccc2-3)cc1,-11.9%,35.8%,x,x,-33.5%,7.5%[59 µM]
O=C(Cn1c(C(F)(F)F)nc2ccccc21)N1CCCC1,-16.7%,29.0%,x,20.1%,8.5%,-7.7%
C#CCOCCOCCOCCNc1nc(N2CCN(C(=O)C([C@@H](C)CC)n3cc(C(N)COC(=O)C(F)(F)F)nn3)CC2)nc(N2CCN(C(=O)[C@H](CCC(=O)O)n3cc(C(N)CC(C)C)nn3)CC2)n1 (stereo partly drawn),63.1µM*,42.0%,x,x,x,x
O=C1C2C3C=CC(C2C(=O)N1c1ccccc1O)C1C2C(=O)N(c4ccccc4O)C(=O)C2C31 (stereo not drawn),-21.1%,37.1%,-0.2%,18.1%,-11.4%,-7.6%
COc1ccc2c3c(c(=O)oc2c1)C1O[C@](CCCCN2C(=O)c4ccccc4C2=O)(Cc2cc(OC)c(OC)cc21)O3,x,x,x,-10.5%,-13.4%[22.9 µM],x
CCN(CC)S(=O)(=O)c1ccc2oc(Nc3ccccc3)nc2c1,u,-22.6%,x,-5.3%,-24.2%,31.6µM*
CON=C(C(=O)NC1C(=O)N2C(C(=O)O)=C(CSc3nc(=O)c(=O)[nH]n3C)CSC12)c1csc(N)n1 (stereo not drawn),50.1µM*,-11.0%,x,x,x,x
O=C(CC1CCCCC1)c1c(O)c2ccccc2oc1=O,15.7%,26.0%,4.2%,17.2%,1.3%,-12.4%[12.7 µM]
C=C(C)CNC(=S)N/N=C(\C)c1cccc(NC(C)=O)c1,-19.5%,6.7%,x,-5.6%,-11.4%,9.4%
O=C(O)CN1CCN(Cc2ccccc2Cl)C1=O,-28.2%,11.8%,0.0%,10.5%,2.6%,7.9%
COC(=O)CC1C(=O)NCCN1C(=S)NC(=O)c1sc2ccccc2c1Cl (stereo not drawn),0.7%[11.4 µM],11.9%,-3.1%[11.4 µM],79.4µM*,u,u
CC(/C=N/N1CCN(Cc2ccccc2)CC1)=C\c1ccccc1,44.7µM*,u,x,-5.8%,50.1µM*,28.2µM*
CC1CCC(C(C)C)C(OC(=O)COC(=O)c2cc(O)ccc2N)C1 (stereo not drawn),u,15.6%,-0.3%,-3.0%,u,10µM*
Cc1cccc(C)c1OCc1cn(CC(=O)c2ccc(O)cc2)nn1,89.1µM*,15.3%,x,x,x,x
